# Screen size: about 48,000 compounds; about 13,000 (27%) showed an effect of 50% or more. The list shows a part of the results.
# Test system: Wolbachia pipientis
# Experiment: Anti-Wolbachia Cell-Based Screen
# Format: functional
# Design: scale not given: in the data most compounds retested in dose-response had high values
# Conditions: 5 µM
row,SMILES,Percent Effect
1,CC(C)=CCN1CCC2(CC1)c1ccccc1[C@@H](N1CCSCC1)[C@@H]2O,17.95%
2,CC(C)N1CCc2c(c(COc3cncnc3)nn2CC2CC2)C1.O=C(O)C(F)(F)F,-1.489%
3,O=C(O)c1csc(S(=O)(=O)Nc2cccc(OC(F)F)c2)c1,-1.91%
4,OCC1CCCCN1Cc1cc(O)c2cccc(F)c2n1 (stereo unspecified),-10.07%
5,NC(=O)CN1C(=O)CO[C@H]2CN(Cc3ccccc3)C[C@H]21,-7.855%
6,CC(C)NC(=O)c1n[nH]c(-n2cnnc2)n1,-2.794%
7,Cc1nn(C)c(N(C)C)c1CNCc1cccnc1OC(C)C,107.9%
8,CC1CCN(C(=O)C2CCN(S(C)(=O)=O)CC2)c2ccccc21 (stereo unspecified),3.869%
9,O=C(O)C(F)(F)F.O=C(c1ccnnc1)N1C[C@H](Oc2ccccn2)[C@H]2OCCC[C@H]21,96.83%
10,CNC(=O)Cc1noc(-c2cc3c(s2)CCC(C)(C)C3)n1,-4.639%
11,Cc1cnn(C2CN(Cc3nc(-c4cccnc4)no3)C2)c1,94.26%
12,CCc1ccc(CNC(=O)CCNc2ncccn2)s1,5.252%
13,O=C(O)c1ccccc1C1CCN(C2Cc3ccccc3C2)C1 (stereo unspecified),0.3893%
14,O=C(c1cccnc1-n1cccn1)N1CCN(CC2CC2)CC1,-16.04%
15,Cc1ccc(CNC(=O)NC2CCCN(c3ncccn3)C2)cn1 (stereo unspecified),-0.9532%
16,CCN(CCCN1CCOCC1)C(=O)c1cnn(CC)c1,-6.092%
17,O=C(NC[C@H]1OC[C@@H](NC2CCCCC2)[C@@H]1O)c1cccs1,2.272%
18,CCN1CCN(C[C@@H]2CN(c3ncccc3Cl)C[C@@H]2CO)CC1,-1.669%
19,COCC(=O)N1CCN(C(=O)c2cccs2)C[C@H]1C(=O)OC,-7.618%
20,O=C(CCc1ccccc1)NCC1CCN(Cc2ccsc2)CC1,3.98%
21,Cc1cn(CC(=O)NC2CCN(C(=O)C3CC3)CC2)c2ccccc12,4.79%
22,CC1c2ncc(Cn3cncn3)n2CCN1C(=O)c1ccccn1 (stereo unspecified),114.5%
23,CN(C)CC1(O)CCN(C(=O)c2cnc(-c3ccccn3)nc2)C1 (stereo unspecified),-10.46%
24,CN(C)C(=O)N1CCC(C(=O)N2CCOC(CC3CCCCC3)C2)CC1 (stereo unspecified),1.077%
25,CNC(=O)[C@@H](c1ccccc1OC)N1CCC[C@H]1C(=O)N1CC[C@@H](O)C1.Cl,4.858%
26,Cc1nn(C)c2c(=O)n(CC(=O)Nc3cc(Cl)cc(Cl)c3)nnc12,4.089%

row,SMILES,Percent Effect
1,NC(=O)CSc1nnc2[nH]c(=O)c3c(n12)CCCC3,2.529%
2,O=C(c1ccc2[nH]nnc2c1)N1CC[C@H](O)[C@]2(CCCO2)C1,85.31%
3,c1ccc(CCN2CCCC(c3ccnc4nccn34)C2)cc1 (stereo unspecified),130.1%
4,Cc1nc(N2CCCC2)nc(C)c1NS(=O)(=O)c1ccccc1F,-5.726%
5,CCN(CC)C1COc2c(cc(Br)c(C)c2Br)C1=O (stereo unspecified),114.2%
6,COc1ccccc1C1CNC(=O)c2nc(-c3c(C)n[nH]c3C)[nH]c2C1 (stereo unspecified),-21.26%
7,Cc1ccnn1CCC(=O)N1CCCC[C@]2(C)NC(=O)CCC[C@H]12,63.73%
8,CCc1cc(NCc2cc(CC(C)C)on2)n2nccc2n1,-11.32%
9,O=C(O)C(F)(F)F.O=C(O)C(F)(F)F.c1cnc(NCc2ncn3c2CN(Cc2cccnc2)CCC3)nc1,4.407%
10,Fc1ccc(CN2CCC(F)(F)C3(CCN(c4cnccn4)C3)C2)cc1.O=C(O)C(F)(F)F.O=C(O)C(F)(F)F (stereo unspecified),95.57%
11,CCN(CC)CCSc1nnc(N2CCN(c3ccc(F)cc3)CC2)s1,10.77%
12,CCOC(=O)N1CCN(c2nc(N3CCCC3)c3ccccc3n2)CC1,-6.467%
13,Cc1cccc(C(=O)NCCS(=O)(=O)Cc2ccccc2)c1,-4.406%
14,Cc1nnc(N2CCOC(C)(C(=O)NC3CCCC3)C2)c2ccccc12 (stereo unspecified),100.6%
15,c1cc(CN2CCCN(c3ccc4cc[nH]c4n3)CC2)ccn1,-27.97%
16,C[C@@H]1CN(C(=O)c2cn(CCN3CCCCC3)nn2)C[C@H](C)O1,-14.27%
17,Cc1nc(C)n(CC(C)C(=O)N2CCCN(C3CCCC3)CC2)n1 (stereo unspecified),-15.63%
18,CC(=O)NCc1ccc(S(=O)(=O)NC(=O)c2ccc3c(c2)COC3)cc1,-5.848%
19,Cc1nc(CN2CCC3(CCCO3)CCC2=O)no1 (stereo unspecified),31.71%
20,CC(C)c1nc(CN(C)Cc2ncccc2C(=O)O)cs1,-6.183%
21,CN(C)C(=O)N1CCC2(CC1)CNc1ccc(F)cc12.Cl,-3.877%
22,CCn1nc(C)c2ccn(CC(=O)NCC3CCCO3)c(=O)c21 (stereo unspecified),132.9%
23,CCc1[nH]ncc1C(=O)N1CCN(c2nccc(OC)n2)CC1,-7.097%
24,COc1ccc(C(=O)N2CCCC(NC(=O)C(C)C)C2)c(O)c1 (stereo unspecified),103.8%
25,CCN1C(=O)C[C@@H]2[C@@H]1CCN2S(=O)(=O)c1ccccc1,-17.79%

# Source: ChEMBL document CHEMBL3988442, “University of Dundee, Small-Polar-MMV Screening Library” (2021)
